From PubChem BioAssay (Tox21)
Inconclusive results are not listed. Calls of active or inactive are those of the source. Unless noted, calls come from the whole dose curve.

What was measured:
[1] = Nuclear factor erythroid 2-related factor 2/antioxidant responsive element (Nrf2/ARE) small molecule agonists: qHTS cell viability counter screen in human keratinocytes (AID 1919968; active = well fitted curve in the direction sought with a large enough effect in the repeat runs; an effect the other way counts as inactive or inconclusive; note: nearly all actives have a fitted effect of over 55% in size; note: potency is the fitted concentration of half-maximal effect)
How it was run: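 Seed 1,500 KeratinoSens cells per well, then incubate 5 h at 37 C/5% CO2. Add compounds in DMSO and incubate 23 h. Add CellTiter-Fluor, wait 1 h and read fluorescence.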

[2] = Nuclear factor erythroid 2-related factor 2/antioxidant responsive element (Nrf2/ARE) small molecule agonists: luciferase reporter gene qHTS assay in human keratinocytes (AID 1919969); note: nearly all actives have a fitted effect of over 35% in size; note: potency is the fitted concentration of half-maximal effect
[3] = biological target: Gonadotropin-releasing hormone receptor (Homo sapiens) (UniProt P30968); assay: Human gonadotropin-releasing hormone receptor (GnRHR) small molecule agonists, calcium flux assay in GnRHR-HEK293 cells (AID 1920063); note: nearly all actives have a fitted effect of over 35% in size
Sequence of Gonadotropin-releasing hormone receptor (Homo sapiens) (P30968 whole entry, looked up): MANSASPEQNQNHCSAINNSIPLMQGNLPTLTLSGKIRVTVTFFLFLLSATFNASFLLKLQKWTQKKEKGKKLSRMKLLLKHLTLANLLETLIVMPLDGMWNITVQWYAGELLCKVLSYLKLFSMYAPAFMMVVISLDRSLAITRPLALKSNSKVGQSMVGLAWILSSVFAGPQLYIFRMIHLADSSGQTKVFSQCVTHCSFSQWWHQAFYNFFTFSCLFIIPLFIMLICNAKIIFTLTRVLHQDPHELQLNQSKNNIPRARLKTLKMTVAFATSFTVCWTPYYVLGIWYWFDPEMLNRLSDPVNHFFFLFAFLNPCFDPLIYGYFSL
How it was run: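 Cells: HEK293 stably expressing human GnRHR. Steps: overnight (18 h) culture, 1 h calcium dye loading at 37 C, compound addition, kinetic fluorescence read at 480/540 nm. Each compound tested at 15 concentrations in triplicate.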

[4] = biological target: KiSS-1 receptor (Homo sapiens) (UniProt Q969F8); assay: Human kisspeptin (KISS1R) small molecule agonists, calcium flux assay in KISS1R-HEK293 cells (AID 1920064; active = well fitted curve in the direction sought with a large enough effect in the repeat runs; an effect the other way counts as inactive or inconclusive)
Sequence of KiSS-1 receptor (Homo sapiens) (Q969F8 whole entry, looked up): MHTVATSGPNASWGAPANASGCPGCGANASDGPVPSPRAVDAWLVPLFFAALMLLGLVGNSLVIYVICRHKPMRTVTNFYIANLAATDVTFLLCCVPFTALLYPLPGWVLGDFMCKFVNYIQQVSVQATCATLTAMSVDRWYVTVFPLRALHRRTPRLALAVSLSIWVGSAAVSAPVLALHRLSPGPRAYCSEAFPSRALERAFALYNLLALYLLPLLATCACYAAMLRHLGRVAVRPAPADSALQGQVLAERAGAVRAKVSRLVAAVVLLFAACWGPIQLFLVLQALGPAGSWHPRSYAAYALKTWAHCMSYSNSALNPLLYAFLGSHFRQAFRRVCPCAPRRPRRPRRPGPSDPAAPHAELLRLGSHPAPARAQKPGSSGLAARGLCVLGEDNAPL
How it was run: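 Cells plated and incubated 18 h; dye added, 1 h at 37 C; compounds in DMSO pinned in; signal read at 480/540 nm every second for 3 min. Each compound tested at 15 concentrations in triplicate.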

[5] = G protein-coupled receptor (GPCR) small molecule agonists, calcium flux assay: HEK293 wild type cell line counter screen (AID 1920065)
How it was run: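 Counter-screen of the Tox21 10K library for non-specific calcium release: dye-loaded cells received compounds in DMSO and were monitored by kinetic fluorescence (480/540 nm, 3 min). Fifteen concentrations, run in triplicate.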

[6] = p53 small molecule agonists, cell-based qHTS assay with human liver microsomes (AID 1963577)
How it was run: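 Compounds act here after metabolic activation: human liver microsomes and NADPH, both at 0.5 mg/mL final, were co-added to p53RE-bla cells. Incubation ran 16 h at 37 C, followed by LiveBLAzer detection.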

[7] = p53 small molecule agonists, cell-based qHTS assay with rat liver microsomes (AID 1963578)
How it was run: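 Read-out is beta-lactamase reporter fluorescence (LiveBLAzer, 2 h, room temperature, dark) in p53RE-bla cells treated 16 h at 37 C with compound, rat liver microsomes and NADPH, both 0.5 mg/mL final.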

[8] = p53 small molecule agonists, cell-based qHTS assay with human liver microsomes: qHTS cell viability counter screen (AID 1963579); note: nearly all actives have a fitted effect of over 45% in size
How it was run: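 Cells carrying the p53 response-element beta-lactamase reporter are treated for 16 h at 37 C with test compounds in the presence of human liver microsomes and NADPH (both 0.5 mg/mL final); ATP-based CellTiter-Glo luminescence then reports viability.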

[9] = p53 small molecule agonists, cell-based qHTS assay with rat liver microsomes: qHTS cell viability counter screen (AID 1963580); note: nearly all actives have a fitted effect of over 45% in size
How it was run: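 p53RE-bla HCT-116 cells (4,000/well) rested 5 h at 37 C, then given Tox21 compounds in DMSO with rat liver microsomes (0.5 mg/mL final) plus NADPH (0.5 mg/mL final) for 16 h at 37 C. Viability read by CellTiter-Glo luminescence after 30 min at room temperature.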

[10] = p53 small molecule agonists, cell-based qHTS assay: qHTS cell viability counter screen (AID 1963581); note: nearly all actives have a fitted effect of over 45% in size
How it was run: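 Cells: HCT-116 with p53 response element-driven beta-lactamase. Treatment: 16 h, 37 C, compounds in DMSO. Read: CellTiter-Glo luminescence after 30 min RT.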

[11] = p53 small molecule agonists, cell-based qHTS assay (AID 1963582; active = well fitted activation curve with a large enough effect in the signal ratio in the repeat runs, not every such curve was filed as active; the % refers to the signal ratio)
How it was run: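 Quantitative HTS in p53RE-bla cells: after a 5 h settling period, compounds delivered in DMSO were left on cells for 16 h at 37 C, and reporter induction was measured as fluorescence following 2 h substrate loading.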

[12] = biological target: Beta-2 adrenergic receptor (Homo sapiens) (UniProt P07550); assay: Adrenergic beta2 receptor (ADRB2) small molecule antagonists, cell-based qHTS assay (AID 1963592); note: series mostly up to about 92 µM; nearly all actives have a fitted effect of over 50% in size
Sequence of Beta-2 adrenergic receptor (Homo sapiens) (P07550 whole entry, looked up): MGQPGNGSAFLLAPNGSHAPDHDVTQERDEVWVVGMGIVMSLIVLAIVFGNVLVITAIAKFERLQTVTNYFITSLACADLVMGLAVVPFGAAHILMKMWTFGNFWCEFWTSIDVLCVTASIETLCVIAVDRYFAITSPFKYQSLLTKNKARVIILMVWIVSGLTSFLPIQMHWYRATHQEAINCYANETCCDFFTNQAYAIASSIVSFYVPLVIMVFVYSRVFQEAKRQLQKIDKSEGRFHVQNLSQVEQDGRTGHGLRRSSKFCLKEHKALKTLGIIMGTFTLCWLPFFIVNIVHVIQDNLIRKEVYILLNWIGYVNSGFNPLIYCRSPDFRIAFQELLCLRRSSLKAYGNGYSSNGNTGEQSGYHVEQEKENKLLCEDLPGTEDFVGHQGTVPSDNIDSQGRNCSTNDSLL
How it was run: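 Cells (CHO, stable ADRB2 overexpression) incubated 18-20hr at 37C; compounds added from DMSO; agonist mix (1nM isoproterenol, 100uM IBMX, 25uM Ro-20-1724) added; 0.5hr RT; d2-cAMP and anti-cAMP-cryptate added; 1hr RT; 665/615 nm read.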

[13] = biological target: Beta-2 adrenergic receptor (Homo sapiens) (UniProt P07550); assay: Adrenergic beta2 receptor (ADRB2) small molecule agonists, cell-based qHTS assay (AID 1963593);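 note: CHO cells stably overexpressing human ADRB2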
How it was run: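 CHO cells stably over-expressing ADRB2 were plated overnight at 37C, then dosed with compounds plus a stimulation mix containing 100uM IBMX and 25uM Ro-20-1724 for 0.5hr at room temperature. cAMP was measured by HTRF competition, 1hr.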

[14] = biological target: D(2) dopamine receptor (Homo sapiens) (UniProt P14416); assay: Dopamine D2 receptor (DRD2) small molecule antagonists, cell-based qHTS assay (AID 1963595; active = well fitted inhibition curve with a large enough effect in the signal ratio in the repeat runs, with a control signal flat; the % refers to the signal ratio)
Sequence of D(2) dopamine receptor (Homo sapiens) (P14416 whole entry, looked up): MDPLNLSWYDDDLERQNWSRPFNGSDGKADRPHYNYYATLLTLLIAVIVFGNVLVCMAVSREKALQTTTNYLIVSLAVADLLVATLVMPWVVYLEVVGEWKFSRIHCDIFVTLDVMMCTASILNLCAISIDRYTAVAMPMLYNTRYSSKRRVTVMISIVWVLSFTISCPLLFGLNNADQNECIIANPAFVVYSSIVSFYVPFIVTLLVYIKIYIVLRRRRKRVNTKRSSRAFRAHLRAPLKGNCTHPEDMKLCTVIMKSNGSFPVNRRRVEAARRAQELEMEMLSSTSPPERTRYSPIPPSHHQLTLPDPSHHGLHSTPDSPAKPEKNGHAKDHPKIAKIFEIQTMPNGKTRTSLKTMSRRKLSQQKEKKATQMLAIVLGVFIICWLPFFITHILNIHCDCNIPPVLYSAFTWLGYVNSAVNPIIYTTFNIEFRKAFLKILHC
How it was run: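 HEK293 cells stably expressing DRD2 were preincubated with 0.1 mM Ro20-1724, then with compound for 10 min at room temperature. Cells were stimulated with 200 nM NKH477 plus 12 nM quinpirole for 30 min, and cAMP was read by HTRF.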

[15] = cAMP Responsive Elements (CRE) small molecule antagonists, cell-based qHTS assay (AID 1963591; active = well fitted inhibition curve with a large enough effect in the signal ratio in the repeat runs, not every such curve was filed as active; the % refers to the signal ratio)
How it was run: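 Antagonist mode: test compounds are co-incubated with the adenylyl cyclase activator NKH477 (0.25 uM final) on CRE-bla HEK293T cells for 3 h at 37 °C, followed by LiveBLAzer substrate loading.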

[16] = biological target: D(2) dopamine receptor (Homo sapiens) (UniProt P14416); assay: Dopamine D2 receptor (DRD2) small molecule agonists, cell-based qHTS assay (AID 1963594); note: nearly all actives have a fitted effect of over 35% in size
How it was run: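 HEK293 cells stably expressing DRD2 were cultured 24 h at 37 C, then given Ro20-1724 (0.1 mM final) and compounds for 10 min at room temperature. NKH477 (200nM) was then added for 30 min. cAMP was read by HTRF.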

[17] = biological target: 5-hydroxytryptamine receptor 2A (Homo sapiens) (UniProt P28223); assay: 5-hydroxytryptamine receptor 2A (HTR2A) small molecule agonists, cell-based qHTS assay (AID 1963587); note: nearly all actives have a fitted effect of over 30% in size
Sequence of 5-hydroxytryptamine receptor 2A (Homo sapiens) (P28223 whole entry, looked up): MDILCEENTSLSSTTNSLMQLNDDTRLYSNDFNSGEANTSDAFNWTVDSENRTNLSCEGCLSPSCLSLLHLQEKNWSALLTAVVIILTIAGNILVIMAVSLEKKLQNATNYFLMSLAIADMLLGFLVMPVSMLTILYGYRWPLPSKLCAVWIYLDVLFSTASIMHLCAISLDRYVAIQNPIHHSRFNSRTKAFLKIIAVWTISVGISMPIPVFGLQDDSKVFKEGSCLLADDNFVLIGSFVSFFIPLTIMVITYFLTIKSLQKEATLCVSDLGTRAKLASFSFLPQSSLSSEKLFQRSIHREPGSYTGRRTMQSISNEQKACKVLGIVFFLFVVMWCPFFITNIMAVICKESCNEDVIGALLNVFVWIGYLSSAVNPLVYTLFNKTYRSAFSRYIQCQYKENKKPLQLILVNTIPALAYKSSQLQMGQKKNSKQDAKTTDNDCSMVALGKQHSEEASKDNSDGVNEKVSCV
How it was run: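 HTR2A-CHO cells, plated 18 h at 37 C/5% CO2, dye-loaded 1 h at 37 C; compounds in DMSO added by pin tool (agonist mode). Intracellular calcium flux read as kinetic fluorescence on FDSS over 2 min at 1 s intervals.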

[18] = biological target: Muscarinic acetylcholine receptor M1 (Homo sapiens) (UniProt P11229); assay: Cholinergic receptor muscarinic 1 (CHRM1) small molecule antagonists, cell-based qHTS assay (AID 1963588); note: nearly all actives have a fitted effect of over 40% in size
Sequence of Muscarinic acetylcholine receptor M1 (Homo sapiens) (P11229 whole entry, looked up): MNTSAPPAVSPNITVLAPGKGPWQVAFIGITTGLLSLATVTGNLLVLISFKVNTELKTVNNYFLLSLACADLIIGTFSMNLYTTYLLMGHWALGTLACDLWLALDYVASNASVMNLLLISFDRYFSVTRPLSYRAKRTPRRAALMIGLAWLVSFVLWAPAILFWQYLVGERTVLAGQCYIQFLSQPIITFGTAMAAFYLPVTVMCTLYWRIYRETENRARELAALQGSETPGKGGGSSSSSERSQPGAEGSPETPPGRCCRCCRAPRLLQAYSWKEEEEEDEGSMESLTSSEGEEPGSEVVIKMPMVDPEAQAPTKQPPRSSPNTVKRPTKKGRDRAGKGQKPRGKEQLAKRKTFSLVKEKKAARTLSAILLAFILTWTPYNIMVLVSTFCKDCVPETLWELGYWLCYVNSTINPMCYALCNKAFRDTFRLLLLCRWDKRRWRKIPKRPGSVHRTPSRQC
How it was run: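 CHRM1-CHO calcium-flux assay, antagonist mode. Cells were seeded 18 h, dye-loaded 1 h at 37 C and given compound for 5 min at RT, then acetylcholine was added at 50nM. FDSS fluorescence was read 3 min; 15 concentrations, three runs.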

[19] = biological target: Muscarinic acetylcholine receptor M1 (Homo sapiens) (UniProt P11229); assay: Cholinergic receptor muscarinic 1 (CHRM1) small molecule agonists, cell-based qHTS assay (AID 1963589); note: nearly all actives have a fitted effect of over 35% in size
How it was run: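 Agonist-mode qHTS in CHO cells stably carrying human muscarinic M1. Intracellular calcium is tracked by fluorescence every second after compound transfer; each compound runs at 15 concentrations in three independent runs.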

[20] = cAMP Responsive Elements (CRE) small molecule agonists, cell-based qHTS assay (AID 1963590)
How it was run: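 Agonist mode qHTS in CRE-bla HEK 293T cells: compounds dosed from DMSO for 3 h at 37 C/5% CO2, followed by LiveBLAzer B/G FRET substrate for 2 h at room temperature.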
% is set by controls: 0 for no effect and ±100 for the full control effect.

Nc1nc2c(ncn2CCC(CO)CO)c(=O)[nH]1
inactive: Potency [1] | Potency [2] | Potency [3] | outcome [4] | outcome [5] | Potency [6] | Potency [7] | Potency [8] | Potency [9] | Potency [10] | Potency [11] | Potency [12] | Potency [13] | Potency [14]

CCOc1nc2cccc(C(=O)O)c2n1Cc1ccc(-c2ccccc2-c2nn[nH]n2)cc1
inactive: Potency [1] | Potency [2] | Potency [3] | outcome [4] | outcome [5] | Potency [6] | Potency [7] | Potency [8] | Potency [9] | Potency [10] | Potency [11] | Potency [15] | Potency [12] | Potency [13] | Potency [16] | Potency [14]

CC(=O)OC(C)(C)Cc1ccccc1
inactive: Potency [1] | Potency [2] | Potency [3] | outcome [4] | outcome [5] | Potency [6] | Potency [7] | Potency [8] | Potency [9] | Potency [10] | Potency [17] | Potency [18] | Potency [19] | Potency [20] | Potency [15] | Potency [12] | Potency [16]

CC(Cl)C(Cl)Cl (stereo not given)
inactive: Potency [1] | Potency [2] | Potency [3] | outcome [4] | outcome [5] | Potency [6] | Potency [7] | Potency [8] | Potency [9] | Potency [10] | Potency [17] | Potency [18] | Potency [19] | Potency [20] | Potency [15] | Potency [12] | Potency [16] | Potency [14]

COCCOC(=O)C1=C(C)NC(C)=C(C(=O)OC(C)C)C1c1cccc([N+](=O)[O-])c1 (stereo not given)
inactive: Potency [1] | Potency [2] | Potency [3] | outcome [4] | outcome [5] | Potency [6] | Potency [7] | Potency [8] | Potency [9] | Potency [10] | Potency [11] | Potency [12] | Potency [16]

CCOC(=O)/C=C/C(=O)O
active: Potency [2] 61.1 µM
inactive: Potency [1] | Potency [3] | outcome [4] | outcome [5] | Potency [6] | Potency [7] | Potency [8] | Potency [9] | Potency [10] | Potency [17] | Potency [18] | Potency [19] | Potency [20] | Potency [15] | Potency [12] | Potency [13] | Potency [16]

Cc1ccc2nc(N)[nH]c(=O)c2c1Sc1ccncc1
inactive: Potency [1] | Potency [2] | Potency [3] | outcome [4] | outcome [5] | Potency [6] | Potency [7] | Potency [8] | Potency [9] | Potency [10] | Potency [17] | Potency [18] | Potency [19] | Potency [20] | Potency [15] | Potency [12] | Potency [13] | Potency [16] | Potency [14]

CN1C[C@@H]2C[C@H]1CN2c1cc2c(cc1F)c(=O)c(C(=O)O)cn2C1CC1
inactive: activity change, negative = cytotoxicity [1] -0.599% [at 19 µM] | activity, positive = activation [2] -6.17% [at 19 µM] | activity change [3] -0.0937% [at 11.8 µM, active compounds read high] | activation [4] -1.39% [at 15.8 µM] | activation [5] 0.573% [at 11.8 µM] | activation [6] 9.29% [at 13.5 µM] | activation [7] 1.2% [at 13.6 µM] | activity change, negative = cytotoxicity [8] 13.7% [at 13.5 µM] | activity change, negative = cytotoxicity [9] 4.47% [at 13.5 µM] | activity change, negative = cytotoxicity [10] 10.7% [at 13.5 µM] | activation [11] 6.22% [at 13.5 µM] | activity change, negative = inhibition [15] 13.7% [at 18.9 µM] | activation [16] 2.8% [at 19 µM] | activity change, negative = inhibition [14] -0.654% [at 18.9 µM]

C[C@]12CCC(=O)C=C1CC[C@@H]1[C@@H]2[C@@H](O)C[C@@]2(C)[C@H]1CC[C@]2(O)C(=O)COC(=O)CCC(=O)O
inactive: Potency [1] | Potency [2] | Potency [3] | outcome [4] | outcome [5] | Potency [6] | Potency [7] | Potency [8] | Potency [9] | Potency [10] | Potency [17] | Potency [18] | Potency [19] | Potency [20] | Potency [15] | Potency [12] | Potency [13] | Potency [16] | Potency [14]

C/C(=N\O)c1ccc(OCC(=O)N2CCCCC2)cc1
inactive: Potency [1] | Potency [3] | outcome [4] | outcome [5] | Potency [6] | Potency [7] | Potency [8] | Potency [9] | Potency [10] | Potency [17] | Potency [18] | Potency [19] | Potency [20] | Potency [15] | Potency [12] | Potency [13] | Potency [16] | Potency [14]
active: Potency [2] 11.9 µM

CCCOc1ccc(C(=O)OCCN(CC)CC)cc1N
inactive: Potency [1] | Potency [2] | Potency [3] | outcome [4] | outcome [5] | Potency [6] | Potency [7] | Potency [8] | Potency [9] | Potency [10] | Potency [11] | Potency [20] | Potency [13] | Potency [16] | Potency [14]

CN(Cc1cc(Br)cc(Br)c1N)C1CCCCC1
inactive: Potency [2] | Potency [3] | outcome [4] | outcome [5] | Potency [6] | Potency [7] | Potency [8] | Potency [9] | Potency [10] | Potency [11] | Potency [12] | Potency [13] | Potency [16] | Potency [14]
active: Potency [1] 16.8 µM

Nc1ccc2cc(S(=O)(=O)O)ccc2c1
inactive: Potency [1] | Potency [2] | Potency [3] | outcome [4] | outcome [5] | Potency [6] | Potency [7] | Potency [8] | Potency [9] | Potency [10] | Potency [17] | Potency [18] | Potency [19] | Potency [20] | Potency [15] | Potency [12] | Potency [16]

C[Si]1(C)N[Si](C)(C)N[Si](C)(C)N1
inactive: Potency [1] | Potency [2] | Potency [3] | outcome [4] | outcome [5] | Potency [6] | Potency [7] | Potency [8] | Potency [9] | Potency [10] | Potency [17] | Potency [18] | Potency [19] | Potency [20] | Potency [15] | Potency [12]
